# Columns and labels:
# Assay in all cases: DAPPL (digital affinity profiling via proximity ligation, sequencing); 10 mM Tris-HCl pH 7.5, 50 mM NaCl, 1 mM DTT, 4% glycerol, room temperature, 30 min; GST-TFs on glutathione beads, 16-mer random dsDNA library, 0.1% formaldehyde crosslink after washing; high values mean tight binding
# Settings in all cases: protein: recombinant; tags: N-terminal GST; dsDNA, one strand shown
# [1] = molecular target: T1, FLI1 (Homo sapiens, UniProt Q01543 1-452)
# T1 sequence: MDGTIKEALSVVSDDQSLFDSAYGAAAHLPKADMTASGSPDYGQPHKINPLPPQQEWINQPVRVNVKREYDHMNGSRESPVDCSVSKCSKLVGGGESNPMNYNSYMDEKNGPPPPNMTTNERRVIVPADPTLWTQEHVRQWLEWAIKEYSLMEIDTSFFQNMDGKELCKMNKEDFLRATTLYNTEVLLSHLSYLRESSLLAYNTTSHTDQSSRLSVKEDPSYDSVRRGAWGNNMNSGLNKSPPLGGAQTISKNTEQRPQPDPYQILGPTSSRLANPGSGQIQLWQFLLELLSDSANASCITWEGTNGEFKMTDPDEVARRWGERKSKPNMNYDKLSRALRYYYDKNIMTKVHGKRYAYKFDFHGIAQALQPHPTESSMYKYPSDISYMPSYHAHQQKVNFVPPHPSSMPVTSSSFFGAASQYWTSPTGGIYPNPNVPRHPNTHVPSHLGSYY
# Outline: (§1)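 Binding signal is defined as a hexamer's read frequency for one factor over its frequency for the tag-only sample. To obtain reads, GST-fused human transcription factors were expressed in yeast, captured on glutathione beads, barcoded with DNA and pooled with that sample. Pools met 200 nmole of a 16-mer random double-stranded DNA library in Tris/NaCl/DTT/glycerol buffer for 30 min at room temperature before washing, 0.1% formaldehyde crosslinking, proximity ligation (BsaI/T4 ligase, 1 h, 37 °C), PCR and Illumina NextSeq500 sequencing.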
# [2] = molecular target: T2, ELK1 (Homo sapiens, UniProt P19419 1-428)
# T2 sequence: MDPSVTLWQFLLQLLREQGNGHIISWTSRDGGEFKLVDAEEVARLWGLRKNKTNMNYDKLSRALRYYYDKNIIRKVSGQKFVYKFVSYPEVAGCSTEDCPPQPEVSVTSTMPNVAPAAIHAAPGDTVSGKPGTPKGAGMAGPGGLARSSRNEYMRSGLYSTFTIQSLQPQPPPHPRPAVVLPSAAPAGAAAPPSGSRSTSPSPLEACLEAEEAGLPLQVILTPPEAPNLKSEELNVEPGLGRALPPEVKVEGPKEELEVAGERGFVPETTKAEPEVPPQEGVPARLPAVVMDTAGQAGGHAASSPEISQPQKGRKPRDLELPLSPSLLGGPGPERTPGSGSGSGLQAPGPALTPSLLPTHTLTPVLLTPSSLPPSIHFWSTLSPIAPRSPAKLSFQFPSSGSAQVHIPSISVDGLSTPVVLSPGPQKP
# Outline: as §1
# [3] = molecular target: T3, GABPA (Homo sapiens, UniProt Q06546 1-454)
# T3 sequence: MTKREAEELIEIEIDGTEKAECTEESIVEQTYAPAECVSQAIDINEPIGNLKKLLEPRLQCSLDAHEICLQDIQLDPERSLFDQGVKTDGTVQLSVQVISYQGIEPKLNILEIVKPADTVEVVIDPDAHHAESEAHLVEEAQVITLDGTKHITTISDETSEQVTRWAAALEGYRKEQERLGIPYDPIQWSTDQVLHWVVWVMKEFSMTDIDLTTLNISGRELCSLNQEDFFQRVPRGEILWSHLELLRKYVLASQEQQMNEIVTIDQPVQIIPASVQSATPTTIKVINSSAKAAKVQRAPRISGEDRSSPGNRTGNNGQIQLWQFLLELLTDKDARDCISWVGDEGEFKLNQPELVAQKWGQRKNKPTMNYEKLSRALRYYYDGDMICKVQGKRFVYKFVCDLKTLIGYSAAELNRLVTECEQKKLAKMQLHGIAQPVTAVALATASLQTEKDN
# Outline: as §1
# [4] = molecular target: T4, ERG (Homo sapiens, UniProt P11308 1-479)
# T4 sequence: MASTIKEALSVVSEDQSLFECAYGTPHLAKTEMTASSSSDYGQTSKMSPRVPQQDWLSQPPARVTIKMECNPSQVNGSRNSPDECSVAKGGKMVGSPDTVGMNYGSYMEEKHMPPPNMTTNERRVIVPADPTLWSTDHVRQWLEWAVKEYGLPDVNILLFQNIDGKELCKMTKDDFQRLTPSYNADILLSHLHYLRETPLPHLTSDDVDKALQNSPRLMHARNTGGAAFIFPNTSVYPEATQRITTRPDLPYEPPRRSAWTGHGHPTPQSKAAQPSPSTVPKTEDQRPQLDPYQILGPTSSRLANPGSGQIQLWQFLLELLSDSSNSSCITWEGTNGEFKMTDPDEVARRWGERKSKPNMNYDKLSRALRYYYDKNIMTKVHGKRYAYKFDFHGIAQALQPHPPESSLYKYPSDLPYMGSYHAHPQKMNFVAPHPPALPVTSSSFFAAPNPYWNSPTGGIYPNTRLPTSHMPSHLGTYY
# Outline: as §1
# [5] = molecular target: ELF1 (Homo sapiens, UniProt P32519 1-619)
# ELF1, sequence (P32519 whole entry): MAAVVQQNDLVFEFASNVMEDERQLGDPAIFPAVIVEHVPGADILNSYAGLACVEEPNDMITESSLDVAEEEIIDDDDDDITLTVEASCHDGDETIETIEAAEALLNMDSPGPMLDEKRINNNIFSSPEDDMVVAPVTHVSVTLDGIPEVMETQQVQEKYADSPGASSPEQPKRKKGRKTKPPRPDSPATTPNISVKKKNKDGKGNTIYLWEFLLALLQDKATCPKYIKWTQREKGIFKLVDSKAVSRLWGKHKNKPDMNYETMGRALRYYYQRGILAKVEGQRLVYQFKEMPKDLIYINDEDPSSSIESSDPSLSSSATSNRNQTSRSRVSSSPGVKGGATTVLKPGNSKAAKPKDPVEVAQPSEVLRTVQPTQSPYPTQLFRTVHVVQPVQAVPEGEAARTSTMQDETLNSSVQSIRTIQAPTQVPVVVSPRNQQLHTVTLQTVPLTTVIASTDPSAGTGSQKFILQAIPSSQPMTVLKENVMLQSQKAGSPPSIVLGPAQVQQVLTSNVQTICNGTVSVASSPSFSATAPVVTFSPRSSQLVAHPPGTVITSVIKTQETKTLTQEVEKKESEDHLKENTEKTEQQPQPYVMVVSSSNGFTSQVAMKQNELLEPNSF
# Outline: as §1
# [6] = molecular target: T5, EHF (Homo sapiens, UniProt Q9NZC4 1-300)
# T5 sequence: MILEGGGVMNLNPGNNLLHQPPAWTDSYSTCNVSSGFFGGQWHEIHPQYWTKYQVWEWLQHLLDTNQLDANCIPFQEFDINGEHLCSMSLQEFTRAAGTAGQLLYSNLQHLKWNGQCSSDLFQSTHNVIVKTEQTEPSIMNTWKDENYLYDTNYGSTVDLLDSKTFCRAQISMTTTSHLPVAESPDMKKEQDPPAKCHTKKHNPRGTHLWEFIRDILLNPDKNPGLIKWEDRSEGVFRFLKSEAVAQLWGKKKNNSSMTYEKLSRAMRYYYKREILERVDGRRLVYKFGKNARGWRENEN
# Outline: as §1
# [7] = molecular target: SPI1 (Homo sapiens, UniProt P17947 1-270)
# Outline: as §1
# [8] = molecular target: SPIB (Homo sapiens, UniProt Q01892 1-262)
# SPIB, sequence (Q01892 whole entry): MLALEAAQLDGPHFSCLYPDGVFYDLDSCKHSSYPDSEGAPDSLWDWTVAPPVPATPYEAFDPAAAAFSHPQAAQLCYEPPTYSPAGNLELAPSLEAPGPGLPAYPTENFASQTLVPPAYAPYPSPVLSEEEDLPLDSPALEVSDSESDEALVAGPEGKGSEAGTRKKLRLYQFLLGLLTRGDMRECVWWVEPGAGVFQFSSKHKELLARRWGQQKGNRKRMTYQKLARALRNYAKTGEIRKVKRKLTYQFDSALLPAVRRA
# Outline: as §1
# [9] = molecular target: T6, ELK3 (Homo sapiens, UniProt P41970 1-407)
# T6 sequence: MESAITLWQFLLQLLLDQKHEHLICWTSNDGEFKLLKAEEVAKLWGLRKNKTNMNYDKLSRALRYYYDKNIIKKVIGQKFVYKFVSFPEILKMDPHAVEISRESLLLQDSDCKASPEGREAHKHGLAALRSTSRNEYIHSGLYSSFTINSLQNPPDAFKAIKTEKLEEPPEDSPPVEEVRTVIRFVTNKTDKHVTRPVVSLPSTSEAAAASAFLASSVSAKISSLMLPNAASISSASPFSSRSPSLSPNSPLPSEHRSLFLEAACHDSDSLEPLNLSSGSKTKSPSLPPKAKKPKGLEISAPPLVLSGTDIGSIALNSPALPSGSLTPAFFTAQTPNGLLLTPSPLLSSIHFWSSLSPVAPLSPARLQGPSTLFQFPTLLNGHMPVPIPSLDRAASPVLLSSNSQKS
# Outline: as §1
Sequence,binding signal [1],binding signal [2],binding signal [3],binding signal [4],binding signal [5],binding signal [6],binding signal [7],binding signal [8],binding signal [9]
ACCTCT,"1.32 fold enrichment (6-mer frequency, TF over GST control)","1.37 fold enrichment (6-mer frequency, TF over GST control)","1.41 fold enrichment (6-mer frequency, TF over GST control)","1.41 fold enrichment (6-mer frequency, TF over GST control)","1.47 fold enrichment (6-mer frequency, TF over GST control)","1.37 fold enrichment (6-mer frequency, TF over GST control)","1.29 fold enrichment (6-mer frequency, TF over GST control)","1.24 fold enrichment (6-mer frequency, TF over GST control)","1.36 fold enrichment (6-mer frequency, TF over GST control)"
ATCCTT,"1.72 fold enrichment (6-mer frequency, TF over GST control)","1.62 fold enrichment (6-mer frequency, TF over GST control)","1.64 fold enrichment (6-mer frequency, TF over GST control)","1.78 fold enrichment (6-mer frequency, TF over GST control)","1.6 fold enrichment (6-mer frequency, TF over GST control)","1.68 fold enrichment (6-mer frequency, TF over GST control)","1.7 fold enrichment (6-mer frequency, TF over GST control)","1.67 fold enrichment (6-mer frequency, TF over GST control)","1.68 fold enrichment (6-mer frequency, TF over GST control)"
CCTTCT,"1.62 fold enrichment (6-mer frequency, TF over GST control)","1.42 fold enrichment (6-mer frequency, TF over GST control)","1.6 fold enrichment (6-mer frequency, TF over GST control)","1.54 fold enrichment (6-mer frequency, TF over GST control)","1.63 fold enrichment (6-mer frequency, TF over GST control)","1.67 fold enrichment (6-mer frequency, TF over GST control)","1.67 fold enrichment (6-mer frequency, TF over GST control)","1.56 fold enrichment (6-mer frequency, TF over GST control)","1.79 fold enrichment (6-mer frequency, TF over GST control)"
ATGACC,"1.54 fold enrichment (6-mer frequency, TF over GST control)","1.58 fold enrichment (6-mer frequency, TF over GST control)","1.78 fold enrichment (6-mer frequency, TF over GST control)","1.52 fold enrichment (6-mer frequency, TF over GST control)","1.6 fold enrichment (6-mer frequency, TF over GST control)","1.61 fold enrichment (6-mer frequency, TF over GST control)","1.6 fold enrichment (6-mer frequency, TF over GST control)","1.45 fold enrichment (6-mer frequency, TF over GST control)","1.65 fold enrichment (6-mer frequency, TF over GST control)"
CTAATA,"1.21 fold enrichment (6-mer frequency, TF over GST control)","1.15 fold enrichment (6-mer frequency, TF over GST control)","1.13 fold enrichment (6-mer frequency, TF over GST control)","1.17 fold enrichment (6-mer frequency, TF over GST control)","1.19 fold enrichment (6-mer frequency, TF over GST control)","1.25 fold enrichment (6-mer frequency, TF over GST control)","1.24 fold enrichment (6-mer frequency, TF over GST control)","1.17 fold enrichment (6-mer frequency, TF over GST control)","1.06 fold enrichment (6-mer frequency, TF over GST control)"
GCGCTT,"1.31 fold enrichment (6-mer frequency, TF over GST control)","1.36 fold enrichment (6-mer frequency, TF over GST control)","1.32 fold enrichment (6-mer frequency, TF over GST control)","1.24 fold enrichment (6-mer frequency, TF over GST control)","1.31 fold enrichment (6-mer frequency, TF over GST control)","1.31 fold enrichment (6-mer frequency, TF over GST control)","1.2 fold enrichment (6-mer frequency, TF over GST control)","1.45 fold enrichment (6-mer frequency, TF over GST control)","1.31 fold enrichment (6-mer frequency, TF over GST control)"
CGCCCT,"1.44 fold enrichment (6-mer frequency, TF over GST control)","1.36 fold enrichment (6-mer frequency, TF over GST control)","1.37 fold enrichment (6-mer frequency, TF over GST control)","1.31 fold enrichment (6-mer frequency, TF over GST control)","1.43 fold enrichment (6-mer frequency, TF over GST control)","1.35 fold enrichment (6-mer frequency, TF over GST control)","1.24 fold enrichment (6-mer frequency, TF over GST control)","1.36 fold enrichment (6-mer frequency, TF over GST control)","1.5 fold enrichment (6-mer frequency, TF over GST control)"
TTTTTG,"1.43 fold enrichment (6-mer frequency, TF over GST control)","1.29 fold enrichment (6-mer frequency, TF over GST control)","1.38 fold enrichment (6-mer frequency, TF over GST control)","1.33 fold enrichment (6-mer frequency, TF over GST control)","1.4 fold enrichment (6-mer frequency, TF over GST control)","1.27 fold enrichment (6-mer frequency, TF over GST control)","1.54 fold enrichment (6-mer frequency, TF over GST control)","1.5 fold enrichment (6-mer frequency, TF over GST control)","1.4 fold enrichment (6-mer frequency, TF over GST control)"

# Reference: PMC7862700, “An all-to-all approach to the identification of sequence-specific readers for epigenetic DNA modifications on cytosine”
